High-throughput results (PubChem)
The list is not random: actives were taken first. Their share in the collection is about 3.8%.
VDR inhibitor: inhibitors of human vitamin D receptor; VDR-SRC2-3 peptide fluorescence polarization, 2 h; Potency, µM, actives largely listed as inhibitors; hit rate 0.93% among 400,000
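After 23 nl compound addition and a short centrifugation, plates sat for 2 hours at ambient temperature; polarization of fluorescence then indicated loss of VDR binding to peptide SRC2-3.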
TrxR1 inh-1: blocks rat thioredoxin reductase 1 | O89049 | recombinant rTrxR1, NADPH fluorescence consumption, selenite substrate | Potency, µM (titrated, usually from 114 µM), hits mostly inhibitors | hit rate 1% among 390,000 | AID 588453; also: nearly all actives have a fitted effect of over 65% in size
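Rat TrxR1 (90 nM in the dispensed reagent) was pre-reduced with 400 uM NADPH for 5 min at room temperature, then incubated with compound for 15 min. After 400 uM selenite was added, NADPH fluorescence (Ex 340/Em 450 nm) was followed for 8 min.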
TrxR1 substrate: is turned over as a substrate by rat TrxR1; O89049; purified TrxR1 substrate turnover, NADPH consumption readout; Potency, µM (top dose mostly 114 µM); hit rate 0.01% among 390,000; AID 588456; also: nearly all actives have a fitted effect of over 50% in size
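Rat TrxR1, dispensed at 90 nM, was prereduced with 400 uM NADPH (final) for 5 min at ~22 deg C, then incubated with compound 15 min before 400 uM selenite. A first-read NADPH fluorescence drop versus no-compound background flagged substrates.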
GCN5L2 inh: GCN5L2 (KAT2A) acetyltransferase inhibition | GCN5L2 HAT assay, ThioGlo1 CoA-SH fluorescence | Potency, µM (top dose mostly 58.9 µM), most hits filed as inhibitors | hit rate 0.21% among 390,000
Target sequence (Q92830 whole entry, looked up): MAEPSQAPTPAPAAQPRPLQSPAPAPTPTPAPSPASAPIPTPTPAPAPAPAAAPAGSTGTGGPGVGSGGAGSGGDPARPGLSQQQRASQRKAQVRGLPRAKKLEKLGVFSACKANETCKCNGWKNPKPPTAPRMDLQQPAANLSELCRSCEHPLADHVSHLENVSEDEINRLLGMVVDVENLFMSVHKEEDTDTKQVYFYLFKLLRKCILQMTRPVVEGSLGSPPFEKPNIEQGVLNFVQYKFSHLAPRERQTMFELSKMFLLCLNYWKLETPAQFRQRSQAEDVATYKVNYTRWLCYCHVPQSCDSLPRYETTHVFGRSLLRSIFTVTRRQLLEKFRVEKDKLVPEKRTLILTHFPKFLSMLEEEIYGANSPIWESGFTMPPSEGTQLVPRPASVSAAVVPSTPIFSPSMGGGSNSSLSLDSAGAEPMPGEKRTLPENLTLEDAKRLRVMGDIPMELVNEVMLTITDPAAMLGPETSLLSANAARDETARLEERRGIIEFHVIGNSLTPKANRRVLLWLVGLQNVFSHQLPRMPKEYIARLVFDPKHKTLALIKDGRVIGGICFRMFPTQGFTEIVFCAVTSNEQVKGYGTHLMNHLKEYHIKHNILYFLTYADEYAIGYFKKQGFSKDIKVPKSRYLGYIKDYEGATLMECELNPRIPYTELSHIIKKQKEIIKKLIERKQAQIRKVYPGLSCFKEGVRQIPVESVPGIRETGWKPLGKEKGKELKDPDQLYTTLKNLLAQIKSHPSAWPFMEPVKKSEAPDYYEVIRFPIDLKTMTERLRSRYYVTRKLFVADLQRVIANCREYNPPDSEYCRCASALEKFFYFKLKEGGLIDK
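Free CoA generated was detected with ThioGlo1 (50uM) fluorescence at Ex340nm/Em540nm, read immediately and after 20 min at room temperature. Enzyme, 20 nM in HEPES pH 7.5 buffer, saw compounds 15 min before adding 75uM H3(1-25) peptide and 70uM acetyl-CoA.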
Sfp PPTase inh: inhibitors of Bacillus subtilis Sfp phosphopantetheinyl transferase; Q9F4F7; Potency, µM, actives largely listed as inhibitors; Biochemical Sfp PPTase activity, qHTS; hit rate 3.5% among 310,000;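 also: the enzyme is Sfp with the accession as filed and its product quenches rhodamine fluorescence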
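Fluorescence-quenching assay: 15 nM Sfp-PPTase preincubated 15 min at room temperature with compound, then 5 uM rhodamine-CoA and 12.5 uM BHQ-2-labelled YbbR peptide added. Fluorescence (ex 525/em 598 nm) read at start and after 30 min; difference gives rate.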
GLS inh: blocks human kidney-isoform glutaminase activity; O94925; GLS enzymatic activity, qHTS titration; Potency, µM (series often up to 45.5 µM), hits mostly inhibitors; hit rate 0.21% among 410,000; AID 624170
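hKGA in 45 mM KH2PO4 pH 8.2, 0.02% Tween-20 with pin-transferred compounds; 1 mM L-glutamine (stock) plus glutamate oxidase/HRP/Amplex Red coupling added. Fluorescence read initially and after 30 min at RT.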
HepG2 tox: reduces HepG2 viability in TRb-SRC2 counter-screen | shares compounds with TrxR1 inh-1 | HepG2 viability, ATP luminescence (CellTiter-Glo), 72 h | Potency, µM | hit rate 50% among 40 | AID 2447; calls by dose curve
GR inh: glutathione reductase inhibition, TrxR1 selectivity check | activity change, negative = inhibition, % at 57.1 µM | 55 tested, under 10 active | purified GR, DTNB reduction absorbance 405 nm kinetic | AID 652020 | shares compounds with TrxR1 inh-1
TrxR1 inh-2: rat TrxR1 inhibition, primary screen retest | hit rate 50% among 55 | shares compounds with TrxR1 inh-1 | Potency, µM, actives largely listed as inhibitors | recombinant TrxR1, NADPH fluorescence consumption, selenite substrate | AID 652023
TrxR1 insulin: TrxR1 inhibitors: insulin reduction mechanism-of-action test | shares compounds with TrxR1 inh-1 | TrxR1 Trx-coupled insulin reduction, NADPH absorbance 340 nm | Potency, µM | hit rate 20% among 55 | AID 652037;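 active = compounds with a measured potency under 100 micromolar; inconclusive = filed, but no rule given; inactive = potency at or above that, or unmeasurable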
TrxR1 inh-3: inhibitors of rat thioredoxin reductase 1, DTNB reduction; shares compounds with TrxR1 inh-1; purified TrxR1, DTNB reduction, A412; Potency, µM; hit rate 90% among 55; AID 652256;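 active = a half-inhibiting concentration could be measured and was below 100 µM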
Large screens that a line does not name were inactive (follow-up assays come after a bar, where shown). Unless noted, calls follow the shape of the dose curve; as a rule, active = well fitted curve in the direction sought with a large enough effect; inconclusive = small, poorly fitted or top-dose-only effect, or another doubt; inactive = no such curve, though single readings can be large; an effect the other way counts as inactive or inconclusive.

Cc1ccc(S(=O)(=O)N2CCN(c3nc(Nc4ccccc4O)nc4ccccc34)CC2)cc1	none (no result: VDR inhibitor, GCN5L2 inh, Sfp PPTase inh, GLS inh)
CCCOc1cccc(C(=O)NC(=S)Nc2ccc(N3CCN(C)CC3)cc2)c1	TrxR1 inh-1 79µM | GR inh inactive | TrxR1 inh-2 5.3 | TrxR1 insulin inactive | TrxR1 inh-3 inactive
CCN(CC)S(=O)(=O)c1cccc(C(=O)N2CCCCC2)c1	VDR inhibitor inconclusive
Cc1ccc(C(=O)OCC(=O)NC(=O)c2ccc(C(C)(C)C)cc2)c(O)c1	none (no result: Sfp PPTase inh)
CC1=C(C(=O)N2CCOCC2)C(c2ccc(O)cc2)NC(=S)N1 (stereo not drawn)	Sfp PPTase inh inconclusive
CCOC(=O)c1c(C)oc2c1c(CN1CCN(CCO)CC1)c(O)c1ccccc12	VDR inhibitor inconclusive, TrxR1 inh-1 1.1µM, Sfp PPTase inh inconclusive | GR inh inactive | TrxR1 inh-2 0.3 | TrxR1 insulin inactive | TrxR1 inh-3 0.77µM
CCOC(=O)C1CCN(C(=O)COc2ccc(N(C)S(=O)(=O)c3ccc(C)cc3)cc2)CC1	none
Cc1nc(SCC(=O)c2ccc(F)cc2)c([N+](=O)[O-])[nH]1	none
CCC(=O)Nc1cccc(NC(=S)NC(=O)c2cccc(C)c2)c1	TrxR1 inh-1 11µM | GR inh inactive | TrxR1 inh-2 6 | TrxR1 insulin inactive | TrxR1 inh-3 1.3µM
Cc1cccc(Sc2c([N+](=O)[O-])ncn2C)c1	TrxR1 inh-1 inconclusive
COc1cc(C(c2nnnn2C2CCCC2)N2CCc3ccccc3C2)ccc1O (stereo not drawn)	TrxR1 inh-1 2µM, Sfp PPTase inh 18µM | GR inh inactive | TrxR1 inh-2 2.1 | TrxR1 insulin inactive | TrxR1 inh-3 0.71µM
O=S1(=O)c2ccccc2N(Cc2ccc(Cl)cc2)c2ccccc21	none (no result: Sfp PPTase inh)
Cc1ccccc1NC(=S)NC(=O)CCc1ccccc1	TrxR1 inh-1 13µM | GR inh inactive | TrxR1 inh-2 3 | TrxR1 insulin inactive | TrxR1 inh-3 36µM
CCn1c(C)cc(/C=C2/NC(=O)N(Cc3ccccc3F)C2=O)c1C	none
CCn1c(C)cc(/C=C2\NC(=O)N(CC(=O)Nc3ccc(F)cc3)C2=O)c1C	none
Cc1cc(C)c(C)c(OCC(=O)NCC2CCCO2)c1 (stereo not drawn)	none
S=c1nc(-c2ccccc2)n(-c2ccccc2)[nH]1	none
COc1ccc(N(C(=O)c2ccncc2)S(=O)(=O)c2cccc([N+](=O)[O-])c2)cc1	VDR inhibitor inconclusive, TrxR1 inh-1 50µM | GR inh inactive | TrxR1 inh-2 9.5 | TrxR1 insulin inactive | TrxR1 inh-3 9.2µM
CC(C)OC(=O)c1cn(-c2ccccc2)nc1-c1ccco1	VDR inhibitor 79µM, TrxR1 inh-1 5µM, Sfp PPTase inh 8.9µM | GR inh inactive | TrxR1 inh-2 inconclusive | TrxR1 insulin inactive | TrxR1 inh-3 2.5µM
C/C(O)=C(\C#N)P(=O)(c1ccccc1)c1ccccc1	none
CS(=O)(=O)c1ccc(C(=O)OCC(=O)N2CCCCC2)cc1[N+](=O)[O-]	none (no result: VDR inhibitor, TrxR1 inh-1, TrxR1 substrate, GCN5L2 inh, Sfp PPTase inh, GLS inh) | HepG2 tox 21µM
Cc1cccc(N2CCN(c3cc(C)nc4nnnn34)CC2C)c1 (stereo not drawn)	TrxR1 inh-1 32µM | GR inh inactive | TrxR1 inh-2 inconclusive | TrxR1 insulin 84µM | TrxR1 inh-3 0.11µM
CCC(=O)Nc1sc(C(=O)Nc2ccccc2F)c(C)c1C(=O)OC	none
CCOC(=O)c1c(C)oc2c1c(CN1CCN(C(=O)OCC)CC1)c(O)c1ccccc12	VDR inhibitor 50µM, TrxR1 inh-1 1.6µM | GR inh inactive | TrxR1 inh-2 inconclusive | TrxR1 insulin inactive | TrxR1 inh-3 0.33µM
O=C1c2ccccc2C(=O)N1CCSc1ncn[nH]1	none
Cn1nc(-c2cccnc2)nc2c(=O)n(C)c(=O)nc1-2	TrxR1 substrate inconclusive (no result: GCN5L2 inh, Sfp PPTase inh, GLS inh)
Cc1oc(-c2ccccc2)cc1C(=O)Nc1ccccc1	none
O=C(c1ccccc1)[C@@H]1[C@@H]2C(=O)N(c3ccc(F)cc3)C(=O)[C@@H]2C2CCCN21 (stereo partly drawn)	VDR inhibitor inconclusive, TrxR1 inh-1 50µM, Sfp PPTase inh 89µM | GR inh inactive | TrxR1 inh-2 inconclusive | TrxR1 insulin inactive | TrxR1 inh-3 7.4µM
COC(=O)c1ccc(C2c3c(oc4ccccc4c3=O)C(=O)N2CCCN2CCOCC2)cc1 (stereo not drawn)	TrxR1 inh-1 10µM, Sfp PPTase inh 25µM | GR inh inactive | TrxR1 inh-2 inconclusive | TrxR1 insulin inactive | TrxR1 inh-3 1.2µM
CCOc1cc(CNc2ccc(N3CCCC3)cc2)cc(Cl)c1OC	VDR inhibitor inconclusive, TrxR1 inh-1 3.5µM, Sfp PPTase inh inconclusive | GR inh inactive | TrxR1 inh-2 inconclusive | TrxR1 insulin inactive | TrxR1 inh-3 8µM
Cc1cc2nc(Sc3c([N+](=O)[O-])nc(C)n3Cc3ccccc3)[nH]c2cc1C	TrxR1 inh-1 7.1µM | GR inh inactive | TrxR1 inh-2 3 | TrxR1 insulin 32µM | TrxR1 inh-3 0.013µM
Cc1c(NC2=C(Cl)C(=O)N(c3ccccc3)C2=O)c(=O)n(-c2ccccc2)n1C	VDR inhibitor inconclusive, TrxR1 inh-1 3.2µM, Sfp PPTase inh inconclusive | GR inh inactive | TrxR1 inh-2 2.7 | TrxR1 insulin inactive | TrxR1 inh-3 inactive
CCOc1cccc(C(=O)NC(=S)Nc2ccccc2)c1	TrxR1 inh-1 32µM | GR inh inactive | TrxR1 inh-2 6.7 | TrxR1 insulin inactive | TrxR1 inh-3 74µM
CCCn1c(N)c(C(c2ccc(OC)cc2)N2CCN(c3ccccc3)CC2)c(=O)[nH]c1=O (stereo not drawn)	VDR inhibitor 56µM, TrxR1 inh-1 10µM | GR inh inactive | TrxR1 inh-2 inconclusive | TrxR1 insulin inactive | TrxR1 inh-3 0.17µM
